Growth data for 15 compounds are collected here from PubChem BioAssay (NCI).

Among the test systems are DU-145 prostate; K-562 leukemia; MALME-3M melanoma; MDA-MB-231 breast; RXF 393 renal; SF-268 CNS; SF-295 CNS; SF-539 CNS; UACC-257 melanoma; M14 melanoma.
Common to all, as to experiment: NCI-60 one-dose screen, 48 h (100 = growth as untreated, 0 = no growth, -100 = all killed)
Conditions in all cases: 10 µM unless noted

The panel holds about 83,000 compounds, 20% with a hit somewhere; the sample as a whole holds those more often.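 Results are percent growth after 48 hours of single-concentration exposure. 100 means growth as in untreated cells, lower positive values show inhibition; negative values down to -100 show cell death.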 Values without a mark were called inactive. The source made the active and inactive calls. The calls were made as follows: active = growth percent below 10; inactive = the rest.

For `Clc1ccc(-c2noc(/C=C\c3ccccc3)n2)cc1`, the growth in the assay on DU-145 prostate was 108%; in the assay on K-562 leukemia, 94.6%; with MALME-3M melanoma, 95%; in the assay on MDA-MB-231 breast, 109%; in the assay with RXF 393 renal, 104%; in the assay on SF-268 CNS, 106%. The growth in the assay with SF-295 CNS is 89.9%; in the assay on SF-539 CNS, 101%; in the assay on UACC-257 melanoma, 104%; with M14 melanoma, 101%.

Consider `Cn1c(=O)c2[nH]c(CC(=O)O)nc2n(C)c1=O`, for which the growth was 108% in the assay with DU-145 prostate; 105% in the assay on K-562 leukemia; 99.4% in the assay with MALME-3M melanoma; 100% in the assay on MDA-MB-231 breast; 104% in the assay with RXF 393 renal; 101% in the assay with SF-268 CNS. Further, the results for the growth in the assay on SF-295 CNS, in the assay with UACC-257 melanoma and in the assay on M14 melanoma were 101%, 96.9% and 104%, respectively.

With `O=C1NC(=O)C(c2ccccc2)O1` (stereo unspecified), the growth with DU-145 prostate is 119%; with K-562 leukemia, 92.6%; with MALME-3M melanoma, 100%; in the assay with MDA-MB-231 breast, 122%; in the assay with RXF 393 renal, 121%; in the assay with SF-268 CNS, 115%. For the same compound, the figures for the growth in the assay on SF-539 CNS, in the assay with UACC-257 melanoma and in the assay with M14 melanoma were 96.4%, 98.8% and 100%, respectively.

In the case of `Nc1ccc2ccccc2c1-c1c(N)ccc2ccccc12`, the growth is 25.8% in the assay with DU-145 prostate; 18.7% with K-562 leukemia; 42.4% in the assay with MALME-3M melanoma; 43% with MDA-MB-231 breast; 6.23% (active) with RXF 393 renal; 54.1% with SF-268 CNS. For the same compound, the figures for the growth with SF-295 CNS, with UACC-257 melanoma and with M14 melanoma were 13.8%, 18% and 19.5%, respectively.

`NC(=S)N/N=C/c1ccc(OC(=O)COc2ccccc2)cn1`: the growth was 26.1% in the assay on DU-145 prostate; 53.4% with K-562 leukemia; 52.2% in the assay on MALME-3M melanoma; 60% in the assay with MDA-MB-231 breast; 72.2% in the assay with RXF 393 renal; 30.7% in the assay with SF-268 CNS. The growth in the assay with SF-295 CNS is 111%; with UACC-257 melanoma, 90.6%; with M14 melanoma, 15%.

On to `BrCc1cccc(C[P+](c2ccccc2)(c2ccccc2)c2ccccc2)c1`, for which the growth with DU-145 prostate was 64.9%; with K-562 leukemia, 28.8%; in the assay on MALME-3M melanoma, 38.3%; in the assay with MDA-MB-231 breast, 93.2%; with RXF 393 renal, 84.4%; in the assay with SF-268 CNS, 56.4%. In addition, the growth in the assay with SF-295 CNS is 72.2%; with SF-539 CNS, 35.4%; in the assay on UACC-257 melanoma, 14.2%; in the assay on M14 melanoma it was 51.4%.

`C[n+]1cc2cc3c(cc2c2ccccc21)OCO3`: the growth in the assay with DU-145 prostate is 57.3%; with K-562 leukemia, 49.1%; with MALME-3M melanoma, -0.635% (active); in the assay on MDA-MB-231 breast it was 90.1%; in the assay on SF-268 CNS, -0.333% (active); in the assay with SF-295 CNS, 9.18% (active). Also, the growth in the assay with SF-539 CNS was 38.8%; in the assay with UACC-257 melanoma, 69.5%; in the assay on M14 melanoma it was 81.4%.

For `O=C(O)CC1=CCCCC1`, the growth in the assay on DU-145 prostate is 102%; in the assay on K-562 leukemia, 102%; with MALME-3M melanoma it was 90.8%; in the assay on MDA-MB-231 breast, 98%; with SF-268 CNS, 93.4%; in the assay on SF-295 CNS, 95.2%. For the same compound, the growth with SF-539 CNS was 98.4%; in the assay on UACC-257 melanoma it was 100%; in the assay with M14 melanoma it was 95.8%.

On to `CCOC(=O)c1ccc(Nc2sc(C(=O)c3ccc(Br)cc3)c(N)c2C#N)cc1`, for which the growth in the assay with DU-145 prostate is 10.8%; with K-562 leukemia it was 12.9%; in the assay on MALME-3M melanoma it was 31.8%; with MDA-MB-231 breast, 52.9%; in the assay with SF-268 CNS it was 33.5%; with SF-295 CNS, -11.1% (active). Further, the growth with SF-539 CNS was -1.74% (active); with UACC-257 melanoma, 38.2%; in the assay with M14 melanoma it was 29.4%.

In the case of `CNc1ccccc1C(=O)N/N=C/C=C/c1ccccc1`, the growth was 14.9% with DU-145 prostate; 8.9% (active) with K-562 leukemia; 31.5% with MALME-3M melanoma; 49.3% with MDA-MB-231 breast; 34.9% in the assay with SF-268 CNS; -0.27% (active) with SF-295 CNS. Further, the values for the growth with SF-539 CNS, with UACC-257 melanoma and in the assay on M14 melanoma were 21.7%, 39.1% and 17.1%, respectively.

Consider `CC(CO)(CO)C(=O)O`, for which the growth in the assay on DU-145 prostate was 105%; in the assay with K-562 leukemia, 101%; in the assay with MALME-3M melanoma, 90.4%; in the assay with MDA-MB-231 breast it was 108%; with RXF 393 renal, 99.5%; in the assay on SF-268 CNS, 104%. Moreover, the growth with SF-539 CNS was 97.9%; in the assay on UACC-257 melanoma, 98.4%; in the assay with M14 melanoma, 103%.

`CC(C)NC(=O)OCc1c(COC(=O)NC(C)C)c(-c2ccc(Cl)cc2)n2c1CCC2`: the growth with DU-145 prostate was 15%; in the assay on K-562 leukemia it was 58.4%; with MALME-3M melanoma, 59.3%; with MDA-MB-231 breast, 65.8%; in the assay with SF-268 CNS, 31%; in the assay with SF-295 CNS it was 20.8%. Further, the growth was 16.3% in the assay with SF-539 CNS, 88.8% in the assay on UACC-257 melanoma and 33.2% with M14 melanoma.

Take `O=C(NC1CCCCC1)c1ccc(Cl)cc1`: the growth is 103% with DU-145 prostate; 96.5% in the assay with K-562 leukemia; 106% with MALME-3M melanoma; 113% in the assay with MDA-MB-231 breast; 97.1% with SF-268 CNS; 105% in the assay with SF-295 CNS. The values for the growth in the assay with SF-539 CNS, with UACC-257 melanoma and with M14 melanoma were 104%, 105% and 105%, respectively.

Turning to `Cc1ccc(NC(=S)N2CCOCC2)cc1C`, the growth in the assay with DU-145 prostate is 109%; in the assay with K-562 leukemia, 95.4%; with MALME-3M melanoma, 93.8%; with MDA-MB-231 breast, 99.9%; with SF-268 CNS it was 110%; in the assay with SF-295 CNS, 96.2%. Moreover, the growth in the assay with SF-539 CNS is 103%; with UACC-257 melanoma it was 93.5%; in the assay with M14 melanoma, 93.1%.

As to `CC(C)(C)CC1(C)NC(=O)NC1=O` (stereo unspecified), the growth in the assay with DU-145 prostate was 114%; with K-562 leukemia, 126%; with MALME-3M melanoma it was 111%; in the assay with MDA-MB-231 breast it was 118%; with SF-268 CNS, 119%; with SF-295 CNS it was 108%. Further, the results for the growth in the assay on SF-539 CNS and in the assay with UACC-257 melanoma were 109% and 114%, respectively.
